Calls of active or inactive are those of the source.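 The calls were made as follows, unless noted: active = NADPH fluorescence slope more negative than the mean of all samples by about 3 SD, 99.7% confidence; inactive = the rest.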

Assay [1] is described as follows: inhibitors of TNFa-induced NFkB p65 translocation, primary screen, imaging, HUVEC, MLSMR starter and 10KST1 sets (AID 438;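 active = inhibition above 20% together with a positive visual image hit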;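 also: compound added about 3h40 before a 20 min TNFalpha stimulation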;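 as to inhibition: signal is the nuclear over cytoplasmic p65 intensity ratio per well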). As to conditions: HUVEC TNFa-induced p65 nuclear translocation; cell count: measured here: nuclei count (cytotoxicity indicator), at 2.08 µM; inhibition: at 2 µM, stronger effect = higher value, 0% TNFa-plus-vehicle, 100% no-TNFa wells.
A short description of assay [2]: inhibitors of mutant huntingtin aggregation, primary screen, imaging, exon1htt(103Q)mCFP cells, high-content imaging (AID 483;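 active = visual image review flags a hit and inhibition of aggregation exceeds 20%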;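 also: compound exposure lasted 3 days before fixation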;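 as to nuclei count: percent of the per-plate median nuclei count of sample wells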). The following applies: exon1htt(103Q)mCFP cell line, aggregate imaging, at 2 µM; inhibition of aggregation: stronger effect = higher value; nuclei count: measured here: cell count, toxicity.
Assay [3] is described as follows: inhibitors of E-selectin induction by TNFa, primary screen, imaging, HUVEC, immunofluorescence, MLSMR starter and 10KST1 sets (AID 487;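 active = visually confirmed hit in the image check and inhibition above 20%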;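 as to inhibition: signal is fraction of cell area covered by stained E-selectin grains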;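 as to nuclei count: 100% = median nuclei count of all wells on the same plate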). The following applies: HUVEC TNFalpha-induced E-selectin immunofluorescence imaging, at 2 µM; inhibition: stronger effect = higher value; nuclei count: measured here: cell number, toxicity.
Assay [4] concerns the target Voltage-gated potassium channel subunit beta-2 (Rattus norvegicus) (UniProt P62483). In words: KvBeta enzyme negative modulators, primary screen, biochemical, NADPH fluorescence (AID 622;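 active = fluorescence slope higher than the sample average by over 3 SD, cut at about -0.22 in these data, passing the limit was not always enough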;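 also: slope of raw intensity against log time taken from 70 to 1610 s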). The following applies: recombinant KvBeta, 4-cyanobenzaldehyde reduction, at 10 µM, stronger effect = higher value.
The target is the same in assay [5]. In words: KvBeta positive modulators, primary screen, biochemical, NADPH fluorescence (AID 623).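 Also: fluorescence intensity change per second fitted from 20 to 320 s.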 The following applies: Recombinant KvBeta, NADPH fluorescence decrease slope, 10 min; at 10 µM; stronger effect = lower value.
The target of assay [6] is Alpha-2C adrenergic receptor (Homo sapiens) (UniProt P18825). In words: modulators of alpha2C/GIRK thallium flux, primary screen, cell-based, HEK293 alpha2C/GIRK1/2 (AID 624;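 active = fluorescence slope after compound addition differing from the mean of all screened samples at 99.7% confidence, in either direction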;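 also: slope of fluorescence ratio to pre-addition baseline per second over 15 to 24 s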). As to conditions: thallium flux BTC fluorescence, at 10 µM, actives lie on both sides.
Alpha-2C adrenergic receptor (Homo sapiens), sequence (P18825 whole entry, looked up): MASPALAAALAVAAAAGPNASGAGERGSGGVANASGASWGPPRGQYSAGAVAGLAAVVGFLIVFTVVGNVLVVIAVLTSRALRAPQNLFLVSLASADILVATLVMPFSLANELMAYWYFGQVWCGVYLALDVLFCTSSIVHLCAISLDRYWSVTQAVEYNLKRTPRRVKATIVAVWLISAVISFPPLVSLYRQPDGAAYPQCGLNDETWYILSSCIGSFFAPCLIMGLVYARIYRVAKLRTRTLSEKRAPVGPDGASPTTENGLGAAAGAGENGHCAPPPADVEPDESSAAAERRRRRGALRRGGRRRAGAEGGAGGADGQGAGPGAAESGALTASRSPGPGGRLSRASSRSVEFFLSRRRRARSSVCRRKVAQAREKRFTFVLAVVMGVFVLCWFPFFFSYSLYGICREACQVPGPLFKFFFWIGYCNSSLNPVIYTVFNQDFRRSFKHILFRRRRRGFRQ
The nature of assay [7]: inhibitors of Sendai virus-induced IRF3 signaling, primary screen, TLR/RLR signaling modifier project, cell-based, Sendai virus stimulus, luciferase, 10K MLSCN set (AID 602276;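 active = inhibition at or above 50% at 10 µM; inactive = inhibition below 50%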;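 also: firefly luciferase from ISG56 promoter only with Renilla not read in this screen; 0% = Sendai virus plus DMSO and 100% = medium plus DMSO without virus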). As to conditions: HEK293 RL24 IRF3 luciferase reporter, at 10 µM, stronger effect = higher value.
A short description of assay [8]: inhibitors of poly I:C-induced TLR3 signaling, primary screen, cell-based, poly I:C stimulus, luciferase, 10K MLSCN set (AID 602277;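 active = inhibition of the reporter signal at or above 50%; inactive = inhibition below 50%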). As to conditions: HEK293-TLR3 RL24 IRF3 luciferase reporter, at 10 µM, stronger effect = higher value. A general note: In a reporter assay the amount or activity of a reporter protein is the signal.

Voltage-gated potassium channel subunit beta-2 (Rattus norvegicus), sequence (P62483 whole entry, looked up): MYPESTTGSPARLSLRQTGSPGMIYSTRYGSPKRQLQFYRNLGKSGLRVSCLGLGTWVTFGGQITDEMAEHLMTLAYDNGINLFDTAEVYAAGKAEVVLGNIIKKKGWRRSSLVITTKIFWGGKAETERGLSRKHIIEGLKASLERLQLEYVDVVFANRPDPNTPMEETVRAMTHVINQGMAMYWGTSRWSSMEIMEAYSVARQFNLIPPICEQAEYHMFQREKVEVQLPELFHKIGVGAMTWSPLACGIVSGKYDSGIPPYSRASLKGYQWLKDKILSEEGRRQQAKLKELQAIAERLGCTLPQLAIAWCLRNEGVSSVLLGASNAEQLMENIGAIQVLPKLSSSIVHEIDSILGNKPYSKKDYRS

In general, inhibition refers to the drop in the measured response relative to a control, in per cent. In the case of `O=c1c2ccc(-c3nnc4n3-c3ccccc3SC4)cc2nc2n1CCCCC2`, the cell count in assay [1] came out at 473. For the same compound, the inhibition in assay [1] is -1.1% (inactive); in assay [3] it was -41.6% (inactive); in assay [7], 11.2% (inactive); in assay [8] it was 14.5% (inactive). The inhibition of aggregation in assay [2] is 9% (inactive). The nuclei count turned out to be 111% in assay [2] and 116% in assay [3]. In addition, the fluorescence slope in assay [4] is -0.414 (inactive). In assay [5], the NADPH fluorescence slope was -3.1e-05 (inactive). In addition, the slope in assay [6] is 0.00551 (inactive).
As for `O=C(c1cnc2n(c1=O)CCS2)N(C1CCCCC1)C1CCCCC1`, the cell count in assay [1] came out at 649. The inhibition in assay [1] is -6.9% (inactive); in assay [3] it was -47.3% (inactive); in assay [7], 11% (inactive); in assay [8] it was 39.3% (inactive). Also, in assay [2], the inhibition of aggregation is 6.9% (inactive). The nuclei count was 97.5% in assay [2] and 122% in assay [3]. Moreover, the fluorescence slope in assay [4] is -0.42 (inactive). In addition, the NADPH fluorescence slope in assay [5] was -4.8e-05 (inactive). The slope in assay [6] is 0.00465 (inactive).
Consider `O=C1CC(Sc2nnc(-c3ccccc3)o2)C(=O)N1c1ccccc1` (centres undefined), for which the cell count in assay [1] was 677. Further, the inhibition in assay [1] was -1.1% (inactive); in assay [3] it was -12.2% (inactive); in assay [7], 4.52% (inactive); in assay [8] it was 3.11% (inactive). The inhibition of aggregation in assay [2] is 3.6% (inactive). The results for the nuclei count in assay [2] and in assay [3] were 105% and 91.1%, respectively. Further, in assay [4], the fluorescence slope was -0.404 (inactive). Also, the NADPH fluorescence slope in assay [5] was -6.5e-05 (inactive). Moreover, in assay [6], the slope is 0.00487 (inactive).
Regarding `CCC(C)(C)NC(=O)CN(C(=O)c1snc(C(N)=O)c1N)c1ccc2c(c1)OCO2`, the cell count in assay [1] was determined as 688. In addition, the inhibition in assay [1] is -7.3% (inactive); in assay [3] it was -39.8% (inactive); in assay [7], 13.1% (inactive); in assay [8], 14.6% (inactive). Besides, the inhibition of aggregation in assay [2] is 0.7% (inactive). The figures for the nuclei count in assay [2] and in assay [3] were 103% and 120%, respectively. Also, the fluorescence slope in assay [4] was -0.517 (inactive). Further, the NADPH fluorescence slope in assay [5] was 3.3e-05 (inactive). The slope in assay [6] was 0.00589 (inactive).
`Cc1ccc(CC2SC(=O)NC2=O)cc1Cl` (centres undefined): the cell count in assay [1] was found to be 790. Also, the inhibition in assay [1] was 10.4% (inactive); in assay [3], 0% (inactive); in assay [7], 10.2% (inactive); in assay [8] it was 12% (inactive). Also, the inhibition of aggregation in assay [2] is -3% (inactive). Also, the nuclei count in assay [2] is 97.9%; in assay [3], 119%. Moreover, the fluorescence slope in assay [4] is -0.488 (inactive). Further, in assay [5], the NADPH fluorescence slope is -5.4e-05 (inactive). Besides, in assay [6], the slope was 0.00487 (inactive).
With `CSCC[C@@H](Nc1nc(-c2ccccc2)nc2c1oc1ccccc12)C(=O)O`, the cell count in assay [1] was determined as 322. In addition, the inhibition was 1.9% (inactive) in assay [1], -92.1% (inactive) in assay [3], 4.35% (inactive) in assay [7] and 41% (inactive) in assay [8]. Moreover, in assay [2], the inhibition of aggregation was -20.9% (inactive). Besides, the nuclei count was 83.4% in assay [2] and 123% in assay [3]. The fluorescence slope in assay [4] is -0.442 (inactive). For the same compound, the NADPH fluorescence slope in assay [5] is 9.3e-06 (inactive). In assay [6], the slope is 0.00719 (inactive).
Regarding `CC(C)(C)c1cc(NC(=O)c2cc(F)c(F)c(F)c2F)no1`, the cell count in assay [1] came to 405. The inhibition was -2.1% (inactive) in assay [1], -96.2% (inactive) in assay [3], -23.2% (inactive) in assay [7] and -90.4% (inactive) in assay [8]. Further, the inhibition of aggregation in assay [2] is -14.9% (inactive). In addition, the nuclei count came to 104% in assay [2] and 112% in assay [3]. Besides, in assay [4], the fluorescence slope is -0.435 (inactive). In addition, in assay [5], the NADPH fluorescence slope was -6.8e-06 (inactive). In addition, in assay [6], the slope is 0.00297 (inactive).
Turning to `Cc1cc(=O)oc2ccc(OCC(=O)N(Cc3ccc(F)cc3)Cc3ccco3)cc12`, the cell count in assay [1] came out at 751. Moreover, the inhibition in assay [1] is 2.2% (inactive); in assay [3] it was -150% (inactive); in assay [7], -10.8% (inactive); in assay [8] it was -19% (inactive). Moreover, the inhibition of aggregation in assay [2] was -0.1% (inactive). In addition, the nuclei count in assay [2] was found to be 95.6%; in assay [3], 107%. Further, in assay [4], the fluorescence slope was -0.493 (inactive). In addition, the NADPH fluorescence slope in assay [5] is 2.4e-05 (inactive). For the same compound, in assay [6], the slope was 0.00494 (inactive).
Regarding `CC1Cc2ccccc2N1C(=O)COC(=O)Cn1nnc(-c2ccccc2)n1` (centres undefined), the cell count in assay [1] stood at 543. Also, the inhibition was -9% (inactive) in assay [1], -39.7% (inactive) in assay [3], 11% (inactive) in assay [7] and 34.2% (inactive) in assay [8]. Moreover, in assay [2], the inhibition of aggregation is -4.6% (inactive). For the same compound, the values for the nuclei count in assay [2] and in assay [3] were 96.1% and 123%, respectively. In addition, in assay [4], the fluorescence slope is -0.583 (inactive). Also, in assay [5], the NADPH fluorescence slope is -4e-05 (inactive). In assay [6], the slope was 0.00555 (inactive).
For `Cn1c(N2CCC(C(N)=O)CC2)nc2c1c(=O)n(Cc1ccc(Br)cc1)c(=O)n2C`, the cell count in assay [1] was 537. Further, the inhibition in assay [1] was -2.7% (inactive); in assay [3] it was 24.2% (inactive); in assay [7] it was 6.03% (inactive); in assay [8] it was 1.39% (inactive). In addition, in assay [2], the inhibition of aggregation is 4.3% (inactive). Moreover, the nuclei count in assay [2] was 97.3%; in assay [3], 95.1%. Besides, in assay [4], the fluorescence slope is -0.571 (inactive). For the same compound, in assay [5], the NADPH fluorescence slope is -2.3e-05 (inactive). Also, the slope in assay [6] is 0.00671 (inactive).
`Nc1nc(Nc2ccc(Cl)cc2Cl)nc(C(F)(F)F)n1`: the cell count in assay [1] was 348. Moreover, the inhibition in assay [1] was 0.6% (inactive); in assay [3] it was -19.5% (inactive); in assay [7], -32.5% (inactive); in assay [8] it was -84.9% (inactive). Further, the inhibition of aggregation in assay [2] is -0.7% (inactive). For the same compound, the figures for the nuclei count in assay [2] and in assay [3] were 96.9% and 105%, respectively. Besides, the fluorescence slope in assay [4] was -0.348 (inactive). Moreover, in assay [5], the NADPH fluorescence slope was -1.8e-06 (inactive). Besides, the slope in assay [6] was 0.00538 (inactive).
`CS(=O)(=O)N(CC(=O)Nc1ccc2c(c1)OCCO2)Cc1ccccc1`: the cell count in assay [1] came to 348. Moreover, the inhibition is -4.7% (inactive) in assay [1], 9.6% (inactive) in assay [3], 8.2% (inactive) in assay [7] and 17.2% (inactive) in assay [8]. Further, the inhibition of aggregation in assay [2] was -2.9% (inactive). For the same compound, the nuclei count in assay [2] came to 107%; in assay [3], 105%. For the same compound, the fluorescence slope in assay [4] is -0.413 (inactive). Besides, in assay [5], the NADPH fluorescence slope is 3.7e-05 (inactive). Moreover, the slope in assay [6] is 0.00583 (inactive).
On to `O=C(CNCCC1=CCCCC1)Nc1ccccc1N1CCCCC1`, for which, in assay [1], the cell count is 531. Also, the inhibition in assay [1] is -56.1% (inactive); in assay [3], -65.7% (inactive); in assay [7] it was 7.21% (inactive); in assay [8] it was 18.4% (inactive). In assay [2], the inhibition of aggregation is -10.4% (inactive). Moreover, the nuclei count in assay [2] was 107%; in assay [3], 109%. The fluorescence slope in assay [4] is -0.581 (inactive). Also, the NADPH fluorescence slope in assay [5] was -2.4e-05 (inactive). For the same compound, the slope in assay [6] was 0.00492 (inactive).
`CCCCn1c(CN(C)Cc2ccccc2)nc2c1c(=O)n(C)c(=O)n2C`: the cell count in assay [1] worked out at 227. For the same compound, the inhibition in assay [1] was -6.1% (inactive); in assay [3], 16.4% (inactive); in assay [7], -18.7% (inactive); in assay [8], -58.3% (inactive). Also, the inhibition of aggregation in assay [2] was 13.2% (inactive). For the same compound, the results for the nuclei count in assay [2] and in assay [3] were 57% and 103%, respectively. Also, in assay [4], the fluorescence slope was -0.605 (inactive). Besides, the NADPH fluorescence slope in assay [5] is -6.4e-05 (inactive). In addition, in assay [6], the slope is 0.00658 (inactive).

(Values after PubChem BioAssay.)
